Data taken from PubChem BioAssay AID504834 (National Center for Advancing Translational Sciences (NCATS), 2011).
Out of some 320,000 compounds screened, about 22,000 (6.9%) were called active. Roughly 27% stayed inconclusive and do not appear here. Many of the other results were omitted from the sample, so actives are more common in it than they were. Values without a mark were called inactive. Calls follow the shape of the dose curve; as a rule, active = well fitted inhibition curve with a large enough effect; inconclusive = small, poorly fitted or top-dose-only effect, or another doubt; inactive = no such curve, though single readings can be large or run the other way.

Assay: Primary qHTS for delayed death inhibitors of the malarial parasite plastid, 96 hour incubation
Settings: P. falciparum luciferase reporter growth; series mostly up to 28.7 µM; activity change, negative = inhibition: at the top concentration
From the text: The goal of this screen is to discover new antimalarial compounds that act by inhibiting the development of the apicoplast in the malarial parasite Plasmodium falciparum. The biochemical processes that make this organelle essential for erythrocytic stage parasites are not well understood. However, antibiotics such as azithromycin and tetracycline, which target the apicoplast translational machinery, have a potent antimalarial effect.
We have developed a cell-based assay that measures parasite growth based on the expression of an integrated copy of a firefly luciferase reporter. To detect small molecules that cause this "delayed death" phenotype, erythrocytes infected with the luciferase-expressing parasites were incubated with compounds for either one or two generations, corresponding to 48 and 96 hours, respectively. Compounds that inhibit parasite growth in the second generation, but not the first, should be enriched in antimalarials that target the apicoplast. Growth inhibition is detected by a decrease in luciferase activity.
Assay Provider: David Fidock and Eric Ekland, Columbia University
Keywords: NIH Roadmap, MLPCN, MLI, MLSMR, qHTS, NCGC, qHTS, malaria, luciferase, viability
Four microliters of infected erythrocytes (2% hematocrit, 0.05% parasitemia final concentration) in culture medium were dispensed and the plates incubated for 96 hours at 37 C in 5% CO2. Two microliters of luciferase detection reagent was added and luminescence was detected by a ViewLux (PerkinElmer) reader.
% is scaled to controls: 0 for no effect and ±100 for the full control effect; potency is read from the fitted curve at half-maximal effect.

| SMILES | Potency | activity change, negative = inhibition |
| --- | --- | --- |
| CCC(C)N1CC(=O)N2Cc3[nH]c4ccccc4c3C[C@H]2C1=O (stereo partly specified) | – | 3.67% |
| O=[N+]([O-])c1ccccc1N/N=C1\CCc2ccccc21 | – | 219% |
| O=C(Nc1cccc(NC(=O)c2cccc(F)c2)c1)c1ccccc1 | – | 37.7% |
| CC(=O)c1ccc(NC(=O)CCc2nnc3ccc(NCc4ccco4)nn23)cc1 | – | 15.2% |
| CC(=O)Nc1c2c(nn1-c1ccc(C)cc1C)CS(=O)C2 (stereo unspecified) | – | -3.12% |
| COc1ccc(C(=O)OCC(=O)c2ccc(C)c(S(=O)(=O)N3CCOCC3)c2)cc1OC | – | 5.96% |
| CC1(C)O[C@@H]2[C@H](O1)[C@@H](CO)O[C@H]2n1c(N2CCCCC2)nc2c(N)ncnc21 | – | 8.05% |
| COc1ccc(C(=O)N2CCCCC2C(=O)Nc2ccc(-n3nc(C)cc3C)cc2)o1 (stereo unspecified) | 10.4 µM (active) | – |
| CCOC(=O)c1cc2ccccc2n1CC(=O)c1ccccc1 | – | -6.84% |
| CCCNC(=O)c1ccc(N2CCC3(CC2)CC(c2cccc(Br)c2)=NO3)c(NC(=O)c2ccco2)c1 | 0.37 µM (active) | – |
| CCN(CC)CCn1c2c(c(SCC(=O)Nc3ccc(C(C)C)cc3)nc1=O)CCC2 | 4.15 µM (active) | – |
| Cn1c(SCC(=O)Nc2nccs2)nnc1-c1cccnc1 | – | 1.62% |
| CCOc1ccc(NC(=S)N2CCCCCC2)cc1 | – | -20% |
| N#Cc1cccc(CN2CCC(=O)N(CCO)CC2)c1 | – | 93% |
| O=S(=O)(c1ccc(Cl)cc1)c1nc(-c2ccccc2F)oc1NCCN1CCOCC1 | – | -26.1% |
| Cc1ccn2c(=O)nc(SCC(=O)NCc3ccc(F)cc3)nc2c1 | – | 0.481% |
| CCN(CC)c1ccc(C(=O)N/N=C(\C)c2cccc(OC)c2)cc1 | – | -11.7% |
| COC(=O)Cn1cnc2scc(-c3ccc(C)c(C)c3)c2c1=O | 10.4 µM (active) | – |
| O=C(Cc1ccccc1F)NC1CCSc2ccccc21 (stereo unspecified) | – | -14.4% |
| Cc1cc(=O)oc2c(C)c(OCC(=O)N3CCN(Cc4ccc5c(c4)OCO5)CC3)ccc12 | – | 11.4% |
| COCc1c(C(=O)N/N=C(\C)c2ccncc2)nnn1-c1nonc1N | – | -3.74% |
| CC(=O)NN1C(=O)c2ccccc2NC1c1ccccc1 (stereo unspecified) | – | -3.77% |
| Cc1ccc(NC(=O)Nc2cc(-c3ccccc3)nn2C)cc1Cl | – | 22.7% |
| CCCCc1nc(SCC(=O)Nc2nnc(C(C)C)s2)n[nH]1 | – | 17.1% |
| COc1cc(OC)cc(/C(N)=N/O)c1 | – | 110% |
| Cc1ccc(-n2c(SCC(=O)N3CCC(C(=O)O)CC3)nc3ccccc3c2=O)cc1C | – | 180% |

| SMILES | Potency | activity change, negative = inhibition |
| --- | --- | --- |
| CCCc1ccc(-c2csc(NC(=O)Cc3cccs3)n2)cc1 | 11.7 µM (active) | – |
| COc1ccc(/C=C(\NC(=O)c2ccccc2)C(=O)NCCN2CCOCC2)cc1OC | – | 20.6% |
| CN(CC(=O)Nc1ccc(F)cc1)C(=O)c1ccc(-c2ccc(Cl)cc2)o1 | 2.33 µM (active) | – |
| CCN(C(=O)COC(=O)C1CCN(S(=O)(=O)c2ccc(C)c(C)c2)CC1)C1CCS(=O)(=O)C1 (stereo unspecified) | – | -1.93% |
| COc1ccc(NC(=O)CSc2nncc(=O)n2N)cc1OC | – | 8.56% |
| Cc1sc2ncn(CC(=O)NCCCC(=O)N3CCN(c4ccccc4F)CC3)c(=O)c2c1C | – | -28.1% |
| COc1ccc(NC(=O)C2CCCN(S(=O)(=O)c3cccc4cccnc34)C2)cc1 (stereo unspecified) | – | 63.6% |
| CC(=O)c1cc2c(cc1NC(=O)Cn1nc(-c3ccc(F)cc3)ccc1=O)OCO2 | – | 23.7% |
| CCCCn1c(N)c(N(CC(C)C)C(=O)c2cccc(S(=O)(=O)N3CCN(C(C)=O)CC3)c2)c(=O)[nH]c1=O | – | -22.4% |
| COc1cccc(C2CC(c3cccs3)=NN2C(=O)CSC2=NCCS2)c1OC (stereo unspecified) | 6.57 µM (active) | – |
| CN(C)C(=O)CCC(=O)N1CCCCC1C(=O)Nc1ccc(Oc2ccccc2F)cc1 (stereo unspecified) | – | 0% |
| Cc1nc2ccc(S(=O)(=O)NCC(=O)NCCN3CCCCC3C)cc2s1 (stereo unspecified) | – | -2.45% |
| Cc1cc(=O)oc2c1ccc1ccccc12 | – | 5.33% |
| COc1cc(OC)cc(C(=O)NCC(=O)N2CCCCCCC2)c1 | – | -16.6% |
| COc1cc(C(CCN2CCN(c3ccccc3)CC2)c2c(OC)cc(OC)c3ccc(=O)oc23)cc(OC)c1OC (stereo unspecified) | 8.28 µM (active) | – |
| NS(=O)(=O)c1cc(C(=O)OCC(=O)NNC(=O)c2ccccc2)ccc1Cl | – | 68.3% |
| O=C(Nc1ccccc1C(=O)NCCCn1ccnc1)c1ccc(Cl)cc1Cl | – | -16.7% |
| N#C/C(=C\c1ccc(-c2cccc([N+](=O)[O-])c2)o1)C(=O)NCCN1CCOCC1 | 10.4 µM (active) | – |
| CCOc1cccc(NC(=O)C2CCCN(S(=O)(=O)c3ccc(OC)cc3)C2)c1 (stereo unspecified) | – | 2.89% |
| COc1ccc([C@@H]2[C@@H]3C(=O)N(C(C)(C)C)C(=O)[C@@H]3[C@]3(Cc4ccccc4)C(=O)N(c4cccc(Br)c4)C(=O)N23)cc1 | 1.65 µM (active) | – |
| CCOC(=O)Nc1ccc2c(c1)N(C(=O)CCCl)c1ccccc1[S@]2=O | – | -14.6% |
| Cc1ccc(S(=O)(=O)N2CC(=O)Nc3ccccc32)cc1C | 13.1 µM (active) | – |
| COc1cccc(N(CC(=O)NCc2ccccc2)C(=O)CCC(=O)Nc2nccs2)c1 | – | -3.46% |
| O=C1CC(c2cccc(Br)c2)C2=C(CCCC2=O)N1 (stereo unspecified) | – | 83.8% |
| COc1ccc(S(=O)(=O)N2CCCC(C(=O)Nc3ccc(NC(=O)c4ccccn4)cc3)C2)cc1 (stereo unspecified) | – | 17% |
